The values that follow come from PubChem BioAssay (Tox21).

A number with no mark means an inactive call. The source made the active and inactive calls. Calls come from the whole dose curve; as a rule, active = well fitted curve in the direction sought with a large enough effect in the repeat runs; inconclusive = weak or mixed curves; inactive = flat fitted curve, though single readings scatter.
% is set by controls: 0 for no effect and ±100 for the full control effect.

A short description of the test: qHTS assay to test for compound auto fluorescence at 535 nm (green) in HEK293 cell free culture (AID 720682). The conditions noted are these: cell-free medium, green autofluorescence 485/535 nm, hits give high values; series mostly up to 91.3 µM; activity change: at the top concentration. The essentials:
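Cell-free medium (DMEM, 10% FBS) receives compound or DMSO by pintool. Plate read directly at Ex 485/Em 535 nm. Signal converted to fluorescein equivalency.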
In general terms: qHTS replaces the single test concentration by a dilution series.
Turning to `O=S(=O)(Oc1ccc(Cl)cc1)c1ccccc1`, the “activity change” value is 0.0568%.

Consider `CN1CCN(C(c2ccccc2)c2ccccc2)CC1`, for which the activity change is 0.0291% [at 18.6 µM].

`COS(=O)(=O)C(F)(F)F`: the “activity change” value was 0.0226% [at 95.7 µM].

As for `C=C(C)C(=O)OCC`, the “activity change” value was 0.0592% [at 95.7 µM].

For `CCC(Cl)CCC(Cl)C(Cl)CC(Cl)C(Cl)C(Cl)CCl` (stereo not drawn), the “activity change” value is 0.0151%.

With `O=[N+]([O-])c1ccc2[nH]ncc2c1`, the “activity change” value was 0.0758%.

As for `O=S(c1cc(Cl)cc(Cl)c1O)c1cc(Cl)cc(Cl)c1O`, the “activity change” value is 0.0349% [at 46 µM].

With `Clc1ccc(Cn2c(CN3CCCC3)nc3ccccc32)cc1`, the activity change is -0.0526% [at 18.6 µM].

For `O=C1c2ccccc2S(=O)(=O)N1CCCCN1CCN(c2ncccn2)CC1`, the “activity change” value is -0.0111% [at 46 µM].

For `C/C(=C(\CCOP(=O)(O)O)SC(=O)c1ccccc1)N(C=O)Cc1cnc(C)nc1N`, the activity change is 0.0312% [at 18.6 µM].

With `CCC(C)(C)CC`, the “activity change” value is -0.0289% [at 95.7 µM].

On to `NC(=O)C(c1ccccc1)(c1ccccc1)[C@@H]1CCN(CCc2ccc3c(c2)CCO3)C1`, for which the “activity change” value was 0.0011% [at 46 µM].

Turning to `O=C(c1ccc(F)cc1)C1CCN(CCn2c(=S)[nH]c3ccccc3c2=O)CC1`, the “activity change” value is -0.0343% [at 46 µM].

For the compound `COc1ccc(C(=O)c2ccc(OC)cc2O)c(O)c1`, the “activity change” value is 0.0496%.

For the compound `CCCCC(CC)COC(=O)CCCCCCCCC(=O)OCC(CC)CCCC` (stereo not drawn), the “activity change” value was 0.197%.

Turning to `c1ccc(CNCCNCc2ccccc2)cc1`, the “activity change” value was -0.0817% [at 46 µM].

Turning to `C#CCN(C)CCCOc1ccc(Cl)cc1Cl`, the “activity change” value is -0.0661% [at 46 µM].

As to `CC(=O)c1ccc2c(c1)N(CCCN(C)C)c1ccccc1S2`, the activity change is -0.283% [at 18.6 µM].

Turning to `CCCCCCCCCCCCCCCCCCOS(=O)(=O)O`, the “activity change” value was 0.0164%.

Turning to `Brc1c2ccccc2cc2ccccc12`, the “activity change” value was -0.0344%.

For `O=C(NCCO[N+](=O)[O-])c1cccnc1`, the “activity change” value is 0.0615% [at 46 µM].

With `CCOc1ccc(O)cc1`, the “activity change” value was -0.0402%.

Take `C=C1[C@H]2CC[C@@H]3[C@H]2C(C)(C)CCC[C@]13C`: the “activity change” value is -0.0145%.

`CCCCC(CC)CN1C(=O)C2C3C=CC(C3)C2C1=O` (stereo not drawn): the “activity change” value was -0.0057%.

For `CC(C)CC(=O)C1C(=O)c2ccccc2C1=O`, the “activity change” value is 0.0503%.

For `CC1OC(=O)C(C)OC1=O` (stereo not drawn), the “activity change” value is 0.0167%.

For `OC(CN1CCC(Cc2ccc(F)cc2)CC1)c1ccc(Cl)cc1` (stereo not drawn), the “activity change” value is -0.108% [at 46 µM].

Consider `CCCCC(=O)OCC(=O)[C@H]1[C@H](C)C[C@H]2[C@@H]3C[C@H](F)C4=CC(=O)C=C[C@]4(C)[C@@]3(F)[C@@H](O)C[C@@]21C`, for which the “activity change” value was -0.0896% [at 46 µM].

As for `CC(C)C[C@H]1C(=O)N2CCC[C@H]2[C@]2(O)O[C@](NC(=O)[C@@H]3C=C4c5cccc6[nH]c(Br)c(c56)C[C@H]4N(C)C3)(C(C)C)C(=O)N12`, the result was inactive.

Take `CC(C)(CO)[N+](=O)[O-]`: the “activity change” value was -0.0145%.

Consider `O=C(OCCc1ccccc1)c1ccccc1`, for which the “activity change” value was 0.0151%.

Regarding `COc1ccc(S(=O)(=O)N2C(=O)[C@@](c3ccccc3OC)(N3C[C@H](O)C[C@H]3C(=O)N(C)C)c3cc(Cl)ccc32)c(OC)c1`, the “activity change” value is 0.0175%.

For the compound `O=C1OC(CN2CCOCC2)CN1/N=C/c1ccc([N+](=O)[O-])o1` (stereo not drawn), the activity change is -0.0395% [at 18.6 µM].

With `OC[C@H]1O[C@@H](OCCc2ccc(O)cc2)[C@H](O)[C@@H](O)[C@@H]1O`, the “activity change” value was 0.0447% [at 46 µM].

On to `Cc1[nH]c(C)c(Cl)c(=O)c1Cl`, for which the “activity change” value is -0.115% [at 46 µM].

For the compound `CCCCCCCN`, the “activity change” value was 0.0252% [at 95.7 µM].

As for `C[Si](C)(CCCN)O[Si](C)(C)CCCN`, the “activity change” value is -0.229%.

For `CCOC(=O)C(F)(F)F`, the “activity change” value was -0.0043%.
